This is one part of a sample in which hits are shown more often than they occur.
TDP-43 rescue: rescues yeast from TDP-43 toxicity. yeast TDP-43 toxicity rescue, BacTiter-Glo growth, 24 h. 45,000 tested, 0.45% active. Potency, µM (doses to about 46.1 µM), most hits filed as activators; active = well fitted activation curve with a large enough effect; also: 0% is about no effect; nearly all actives have a fitted effect of over 55% in size
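TDP-43-expressing yeast, pregrown in raffinose, seeded at OD600 0.02 in galactose medium with compound for 24 hr at 30 deg C. Growth read by BacTiter-Glo luminescence, so rescue of toxicity appears as activation.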
The depositor's hits bear a star; i = inactive. Potency is read from the fitted curve at half-maximal effect.

SMILES | TDP-43 rescue
Brc1ccc(CSc2nnc(-c3cccnc3)o2)cc1 | 13µM*
S=c1[nH]cnc2scc(-c3ccc(Br)cc3)c12 | i
CC(=O)Nc1ccc(NC(=O)c2c(C)nn(Cc3ccccc3Cl)c2C)cc1 | i
COc1ccc(CC(=O)OCC(=O)N2CCCC(C)C2)cc1 (configuration not stated) | i
O=C(N/N=C/c1ccccc1O)NC12CC3CC(CC(C3)C1)C2 | i
Cn1cc(-c2ccc(C(=O)NCc3cccc(Cl)c3)c3occc23)cn1 | i
CCOC(=O)c1c(-c2ccc(Br)cc2)csc1NC(=O)c1ccc(C(C)(C)C)cc1 | i
COc1cc(/C=C/c2cccc[n+]2C)ccc1OCC(=O)Nc1cccc(Cl)c1 | i
CCOc1cc(-c2nc(C)c(C(C)=O)n2O)ccc1OCC(=O)Nc1ccccc1 | 11µM*
CCCS(=O)(=O)NC(=O)C1(C)CCN(C(=O)Cc2ccc(OC)c(OC)c2)C1 (configuration not stated) | i
CCCS(=O)(=O)NC(=O)C1(C)CCCN(C(=O)c2ccccc2OC)C1 (configuration not stated) | i
O=C(NC(=S)Nc1cccc2cnccc12)c1ccccc1 | i
O=C(NC(=S)NNC(=O)c1ccccc1O)c1cccnc1 | i
CC1CN(C(=O)C(Sc2ccccc2)c2ccccc2)CC(C)O1 (configuration not stated) | i
COc1ccc(S(=O)(=O)Nc2cc(C(=O)NCCCN3CCOCC3)ccc2N2CCOCC2)cc1 | i
COC(=O)COc1cccc(NC(=O)c2cccc(C)c2)c1 | i
COc1ccc(/C=C2\SC(=O)N(CCNC(=O)Cn3[nH]c(=O)c4ccccc4c3=O)C2=O)cc1 | i
O=C(Nc1ccc(F)cc1)C(Cc1ccccc1)n1cccc1 (configuration not stated) | 13µM*
O=C(NC(=S)Nc1ccc2c(c1)OCCO2)c1cccc(Br)c1 | 13µM*
CC(=O)c1ccc(Sc2nnnn2-c2ccccc2)c([N+](=O)[O-])c1 | 20µM*
O=S(=O)(NCCc1csc(-c2ccccc2)n1)c1ccc2c(c1)OCCO2 | 18µM*
Cc1nc(NC(=O)c2ccco2)sc1C(=O)O | i
O=C(/C=C/c1ccncc1)c1ccc2c(c1)OCCO2 | i
CCCNS(=O)(=O)c1ccc(CCC(=O)Nc2ccc3c(c2)OCCO3)cc1 | i
Cc1ccc(S(=O)(=O)N2CCCC2C(=O)Nc2ccc(Br)cc2)cc1 (configuration not stated) | 13µM*
SMILES | TDP-43 rescue
Cc1cccc(N2CCN(S(=O)(=O)c3ccc(Cl)nc3)CC2C)c1 (configuration not stated) | i
CC1CCCCC1NC(=O)CSc1nnc(CC(=O)Nc2ccccc2F)n1C (configuration not stated) | i
NC(=O)c1cc(C(=O)c2cccc(Cl)c2Cl)c[nH]1 | i
Cc1ccc(Cn2ccn(Cc3ccc(C)cc3)c(=O)c2=O)cc1 | i
O=[N+]([O-])c1cccc(S(=O)(=O)N2CCN(S(=O)(=O)N3CCCCCC3)CC2)c1 | i
CCn1c(SCC(=O)N/N=C(\C)c2ccncc2)nnc1-c1ccc(C)cc1 | i
CCOc1ccccc1NC(=O)N1CCC2(CC1)Oc1ccccc1C(=O)N2Cc1ccccc1F | i
Cn1c(SCC(=O)Nc2ccccc2)nnc1C(F)(F)F | i
Cc1cccc(C)c1NC(=O)/C(C#N)=C/c1ccsc1 | 20µM*
COc1cc(/C=C/C(=O)O)ccc1OS(=O)(=O)c1ccc(C)cc1 | i
C=CCOc1ccccc1CN1CCCC(CCC(=O)N(C)CCc2ccccn2)C1 (configuration not stated) | i
CCCCC(=O)NCc1ccccc1Cl | i
CCc1c(C)c2ccc(O)c(CN3CCN(c4ccccc4)CC3)c2oc1=O | i
CC1CN(C(=O)N2c3ccccc3Sc3ccccc32)CC(C)O1 (configuration not stated) | 13µM*
N#Cc1ccc(C(=O)NC(=S)N2CCN(C=O)CC2)cc1 | i
CCc1ccc2nc(NC(=O)CCCc3cccs3)sc2c1 | i
CC(C)(CNC(=O)C1c2ccccc2-c2ccccc21)N1CCOCC1 | i
Cc1cccc(C)c1OCc1nc2c3cnn(-c4ccccc4F)c3ncn2n1 | i
O=C(COC(=O)c1ccc(Br)cc1)NCC1CCCO1 (configuration not stated) | i
CCCN1C(=O)c2ccccc2CC1(C)C(=O)NC1CCCCC1 (configuration not stated) | i
CCCN(CC(=O)Nc1ccccc1Br)CC(=O)Nc1ccc(F)c(F)c1F | 11µM*
Cc1ccc(NC(=O)C2CCCN(c3nnc(-n4c(C)ccc4C)s3)C2)c(C)c1 (configuration not stated) | i
Cc1ccc(SCC(=O)NNC(=O)c2ccccc2)c(C)c1 | i
CNC(CC(=O)c1ccc([N+](=O)[O-])cc1)C(Cl)(Cl)Cl (configuration not stated) | i
O=C(NCc1ccccc1)c1cc(C2CCCN(S(=O)(=O)c3cccs3)C2)on1 (configuration not stated) | i

Bioassay records (PubChem BioAssay)
